{
  "source": "the supplement of paper PMC8728848",
  "test_in_all_cases": "glycan array binding signal (z-score within array); higher = stronger binding",
  "settings_in_all_cases": "glycan notation: IUPAC condensed, linker removed",
  "key": {"[1]": {"molecular_target": "Gal(b1-4)GlcNAc(b1-3)Gal(b1-4)GlcNAc(b1-3)GalNAc", "in_short": "(§1)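 Negative Z-scores can be read as non-binding. The Z-score is calculated within each array and then averaged across arrays of one protein sequence at different concentrations or buffers and across linkers. Arrays, 3228 in all, were curated from the Consortium for Functional Glycomics database and kept only where the protein sequence was available.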"}, "[2]": {"molecular_target": "Gal(b1-4)GlcNAc(b1-3)Gal(b1-4)GlcNAc(b1-3)[Gal(b1-4)GlcNAc(b1-3)Gal(b1-4)GlcNAc(b1-6)]GalNAc", "in_short": "as §1"}, "[3]": {"molecular_target": "Gal(b1-4)GlcNAc(b1-6)GalNAc", "in_short": "as §1"}, "Gal6S(b1-4)Glc6S": {"molecular_target": "Gal6S(b1-4)Glc6S", "in_short": "as §1"}, "GalNAc(b1-3)Gal": {"molecular_target": "GalNAc(b1-3)Gal", "in_short": "as §1"}, "GalNAc3S(b1-4)GlcNAc": {"molecular_target": "GalNAc3S(b1-4)GlcNAc", "in_short": "as §1"}, "GlcA(b1-3)GlcNAc": {"molecular_target": "GlcA(b1-3)GlcNAc", "in_short": "as §1"}, "[4]": {"molecular_target": "GlcNAc(a1-4)Gal(b1-4)GlcNAc(b1-3)Gal(b1-4)GlcNAc", "in_short": "as §1"}, "[5]": {"molecular_target": "GlcNAc(a1-4)Gal(b1-4)GlcNAc(b1-3)Gal(b1-4)GlcNAc(b1-3)Gal(b1-4)GlcNAc", "in_short": "as §1"}, "[6]": {"molecular_target": "GlcNAc(b1-3)Gal(b1-4)GlcNAc(b1-3)Gal(b1-4)GlcNAc", "in_short": "as §1"}, "[7]": {"molecular_target": "GlcNAc(b1-3)Gal(b1-4)GlcNAc(b1-3)Gal(b1-4)GlcNAc(b1-3)Gal(b1-4)GlcNAc(b1-2)Man(a1-3)[GlcNAc(b1-3)Gal(b1-4)GlcNAc(b1-3)Gal(b1-4)GlcNAc(b1-3)Gal(b1-4)GlcNAc(b1-2)Man(a1-6)]Man(b1-4)GlcNAc(b1-4)[Fuc(a1-6)]GlcNAc", "in_short": "as §1"}, "[8]": {"molecular_target": "GlcNAc(b1-3)[GlcNAc(b1-6)]Gal(b1-4)GlcNAc", "in_short": "as §1"}, "Neu5Ac(a2-3)Gal": {"molecular_target": "Neu5Ac(a2-3)Gal", "in_short": "as §1"}, "[9]": {"molecular_target": "Neu5Ac(a2-3)Gal(b1-3)GalNAc6S", "in_short": "as §1"}, "[10]": {"molecular_target": "Neu5Ac(a2-3)Gal(b1-4)GlcNAc(b1-3)Gal(b1-4)[Fuc(a1-3)]GlcNAc", "in_short": "as §1"}, "[11]": {"molecular_target": "Neu5Ac(a2-3)Gal(b1-4)[Fuc(a1-3)]GlcNAc(b1-3)GalNAc", "in_short": "as §1"}, "[12]": {"molecular_target": "Neu5Ac(a2-3)Gal(b1-4)[Fuc(a1-3)]GlcNAc(b1-6)[Gal(b1-3)]GalNAc", "in_short": "as §1"}, "[13]": {"molecular_target": "Neu5Ac(a2-6)Gal(b1-4)GlcNAc(b1-2)Man", "in_short": "as §1"}, "[14]": {"molecular_target": "Neu5Ac(a2-6)Gal(b1-4)GlcNAc(b1-2)Man(a1-3)Man(b1-4)GlcNAc(b1-4)GlcNAc", "in_short": "as §1"}, "[15]": {"molecular_target": "Neu5Ac(a2-6)Gal(b1-4)GlcNAc(b1-2)Man(a1-3)[Gal(b1-4)GlcNAc(b1-2)Man(a1-6)]Man(b1-4)GlcNAc(b1-4)GlcNAc", "in_short": "as §1"}, "[16]": {"molecular_target": "Neu5Ac(a2-6)Gal(b1-4)GlcNAc(b1-2)Man(a1-6)[Man(a1-3)]Man(b1-4)GlcNAc(b1-4)GlcNAc", "in_short": "as §1"}, "[17]": {"molecular_target": "Neu5Ac(a2-6)Gal(b1-4)GlcNAc(b1-2)[Neu5Ac(a2-6)Gal(b1-4)GlcNAc(b1-4)]Man(a1-3)[GlcNAc(b1-4)][Neu5Ac(a2-6)Gal(b1-4)GlcNAc(b1-2)[Neu5Ac(a2-6)Gal(b1-4)GlcNAc(b1-6)]Man(a1-6)]Man(b1-4)GlcNAc(b1-4)GlcNAc", "in_short": "as §1"}, "[18]": {"molecular_target": "Neu5Ac(a2-6)Gal(b1-4)GlcNAc(b1-3)Gal(b1-4)GlcNAc(b1-2)Man(a1-3)[Neu5Ac(a2-6)Gal(b1-4)GlcNAc(b1-3)Gal(b1-4)GlcNAc(b1-2)Man(a1-6)]GalNAc", "in_short": "as §1"}, "[19]": {"molecular_target": "Neu5Ac(a2-6)Gal(b1-4)GlcNAc(b1-6)[Gal(b1-3)GlcNAc(b1-3)]Gal(b1-4)Glc", "in_short": "as §1"}, "Neu5Ac(a2-6)GalNAc": {"molecular_target": "Neu5Ac(a2-6)GalNAc", "in_short": "as §1"}, "[20]": {"molecular_target": "Neu5Ac(a2-6)GalNAc(b1-4)GlcNAc6S", "in_short": "as §1"}, "[21]": {"molecular_target": "Neu5Ac(a2-8)Neu5Ac(a2-8)Neu5Ac(a2-3)[GalNAc(b1-4)]Gal(b1-4)Glc", "in_short": "as §1"}, "[22]": {"molecular_target": "Neu5Gc(a2-8)Neu5Ac(a2-3)Gal(b1-4)GlcNAc", "in_short": "as §1"}},
  "note": "Only a selection was taken, and the strongest signals are over-represented in it overall.",
  "data": [
    {"binder": "SP16664D-bth-476-27-476 (Bacteroides thetaiotaomicron) (protein) DDLEVGKNIDESAYSGIYENNAYLRDGKSNLVSKVVELHGETYATTVKMGLSKTPNTATSAKVKIDAAYLETYNKAHNTDFALYPQDLVTFANEGILTVNANTKSAEVEMTIRAGEGLQEDKTYAIPVAISDQSSDITIKDEDAKHCIYLVKDMRNAGDAYKGEGVMQGYLFFEVNDVNPLNTLSFQLENGKLLWDVVVLFAANINYDAEAGRPRVQCNPNVQYLLDNNETLLQPLRRRGVKVLLGLLGNHDITGLAQLSEQGAKDFAREVAQYCKAYNLDGVNYDDEYSNSPDLSNPSLTNPSTAAAARLCYETKQAMPDKLVTVFDWGQMYGVATVDGVDAKEWIDIVVANYGSAAYPIGQMTKKQCSGISMEFNLGGGGSLSASKAQSMIDGGYGWFMGFAPSPAKYGSVFSRLQGGGEVLYGSNVAAPTIFYKKNDPTPYKYPDDL", "values": [
      {"measurement": "glycan array binding signal (z-score)", "setting": "[1]", "value": -0.091},
      {"measurement": "glycan array binding signal (z-score)", "setting": "[2]", "value": -0.045},
      {"measurement": "glycan array binding signal (z-score)", "setting": "[3]", "value": -0.123},
      {"measurement": "glycan array binding signal (z-score)", "setting": "Gal6S(b1-4)Glc6S", "value": 0.344},
      {"measurement": "glycan array binding signal (z-score)", "setting": "GalNAc(b1-3)Gal", "value": -0.159},
      {"measurement": "glycan array binding signal (z-score)", "setting": "GalNAc3S(b1-4)GlcNAc", "value": -0.345},
      {"measurement": "glycan array binding signal (z-score)", "setting": "GlcA(b1-3)GlcNAc", "value": -0.153},
      {"measurement": "glycan array binding signal (z-score)", "setting": "[4]", "value": -0.259},
      {"measurement": "glycan array binding signal (z-score)", "setting": "[5]", "value": -0.185},
      {"measurement": "glycan array binding signal (z-score)", "setting": "[6]", "value": 0.054},
      {"measurement": "glycan array binding signal (z-score)", "setting": "[7]", "value": -0.18},
      {"measurement": "glycan array binding signal (z-score)", "setting": "[8]", "value": -0.212},
      {"measurement": "glycan array binding signal (z-score)", "setting": "Neu5Ac(a2-3)Gal", "value": -0.156},
      {"measurement": "glycan array binding signal (z-score)", "setting": "[9]", "value": -0.227},
      {"measurement": "glycan array binding signal (z-score)", "setting": "[10]", "value": 0.058},
      {"measurement": "glycan array binding signal (z-score)", "setting": "[11]", "value": 0.765},
      {"measurement": "glycan array binding signal (z-score)", "setting": "[12]", "value": 9.86},
      {"measurement": "glycan array binding signal (z-score)", "setting": "[13]", "value": -0.235},
      {"measurement": "glycan array binding signal (z-score)", "setting": "[14]", "value": -0.117},
      {"measurement": "glycan array binding signal (z-score)", "setting": "[15]", "value": 2.55},
      {"measurement": "glycan array binding signal (z-score)", "setting": "[16]", "value": 3.75},
      {"measurement": "glycan array binding signal (z-score)", "setting": "[17]", "value": 2.38},
      {"measurement": "glycan array binding signal (z-score)", "setting": "[18]", "value": 1.28},
      {"measurement": "glycan array binding signal (z-score)", "setting": "[19]", "value": -0.349},
      {"measurement": "glycan array binding signal (z-score)", "setting": "Neu5Ac(a2-6)GalNAc", "value": -0.006},
      {"measurement": "glycan array binding signal (z-score)", "setting": "[20]", "value": -0.065},
      {"measurement": "glycan array binding signal (z-score)", "setting": "[21]", "value": 2.53},
      {"measurement": "glycan array binding signal (z-score)", "setting": "[22]", "value": -0.114}
    ]}
  ]
}
